# Reference: article PMC11006913
# Changes are numbered by the printed parent chain.
# Key:
# Experiment in all cases: PBM; 200 nM protein, PBS
# Conditions in all cases: dsDNA, one strand shown
# PITX2 = PITX2 (Homo sapiens, UniProt Q99697 72-157)
# HOXA4 [1] = biological target: HOXA4 (Homo sapiens, UniProt Q00056 201-287, W262R)
# PAX4 [2] = biological target: T1, PAX4 (Homo sapiens, UniProt O43316 9-242)
# T1 sequence: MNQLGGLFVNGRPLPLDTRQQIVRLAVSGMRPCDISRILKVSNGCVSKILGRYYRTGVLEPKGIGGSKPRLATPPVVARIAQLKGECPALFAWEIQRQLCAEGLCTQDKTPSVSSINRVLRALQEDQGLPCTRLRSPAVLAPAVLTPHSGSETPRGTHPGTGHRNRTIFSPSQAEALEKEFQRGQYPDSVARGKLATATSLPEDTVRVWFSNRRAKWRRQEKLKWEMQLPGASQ
# HOXA4 [3] = biological target: HOXA4 (Homo sapiens, UniProt Q00056 201-287, R217L)
# PAX4 [4] = biological target: T2, PAX4 (Homo sapiens, UniProt O43316 9-242, R200Q)
# T2 sequence: T1 sequence with R192Q
# HOXA4 [5] = biological target: HOXA4 (Homo sapiens, UniProt Q00056 201-287)
# PAX4 [6] = biological target: T3, PAX4 (Homo sapiens, UniProt O43316 9-242, R227W)
# T3 sequence: T1 sequence with R219W
# HOXC10 [7] = biological target: HOXC10 (Homo sapiens, UniProt Q9NYD6 254-340, K271E)
# SIX6 [8] = biological target: T4, SIX6 (Homo sapiens, UniProt O95475 114-200, L143V)
# T4 sequence: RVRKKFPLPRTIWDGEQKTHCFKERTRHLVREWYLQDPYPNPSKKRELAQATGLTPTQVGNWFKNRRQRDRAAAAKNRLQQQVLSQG
# SIX6 [9] = biological target: T5, SIX6 (Homo sapiens, UniProt O95475 114-200, H141N)
# T5 sequence: T4 sequence with H28N, V30L
# SIX6 [10] = biological target: T6, SIX6 (Homo sapiens, UniProt O95475 114-200, L143M)
# T6 sequence: T4 sequence with V30M
# SIX6 [11] = biological target: T7, SIX6 (Homo sapiens, UniProt O95475 114-200, L143I)
# T7 sequence: T4 sequence with V30I
# SIX6 [12] = biological target: T8, SIX6 (Homo sapiens, UniProt O95475 114-200, T165A)
# T8 sequence: T4 sequence with V30L, T52A
# SIX6 [13] = biological target: T9, SIX6 (Homo sapiens, UniProt O95475 114-200)
# T9 sequence: T4 sequence with V30L
# HOXD13 [14] = biological target: HOXD13 (Homo sapiens, UniProt P35453 263-343)
# HOXA7 [15] = biological target: HOXA7 (Homo sapiens, UniProt P31268 116-202)
# HOXA7 [16] = biological target: HOXA7 (Homo sapiens, UniProt P31268 116-202, W177C)
# HOXC10 [17] = biological target: HOXC10 (Homo sapiens, UniProt Q9NYD6 254-340)
# HOXD13 [18] = biological target: HOXD13 (Homo sapiens, UniProt P35453 263-343, T313R)
# HOXD13 [19] = biological target: HOXD13 (Homo sapiens, UniProt P35453 263-343, T313A)
# HOXD13 (Homo sapiens, UniProt P35453 263-343, T313A), sequence (P35453 263-343 T313A): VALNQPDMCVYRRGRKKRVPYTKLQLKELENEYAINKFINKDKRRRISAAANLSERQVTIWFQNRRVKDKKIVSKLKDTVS
# HOXA7 (Homo sapiens, UniProt P31268 116-202, W177C), sequence (P31268 116-202 W177C): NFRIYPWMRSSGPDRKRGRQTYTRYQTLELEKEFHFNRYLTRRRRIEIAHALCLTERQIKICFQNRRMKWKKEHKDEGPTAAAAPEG
# HOXD13 (Homo sapiens, UniProt P35453 263-343), sequence (P35453 263-343): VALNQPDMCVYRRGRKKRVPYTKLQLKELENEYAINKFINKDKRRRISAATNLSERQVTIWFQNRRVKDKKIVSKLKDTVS
# HOXA4 (Homo sapiens, UniProt Q00056 201-287, W262R), sequence (Q00056 201-287 W262R): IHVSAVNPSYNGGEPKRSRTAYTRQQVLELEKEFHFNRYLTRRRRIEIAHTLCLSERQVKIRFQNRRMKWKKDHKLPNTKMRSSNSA
# HOXA4 (Homo sapiens, UniProt Q00056 201-287), sequence (Q00056 201-287): as the sequence (Q00056 201-287 W262R) above, with R62W counted along it
# HOXD13 (Homo sapiens, UniProt P35453 263-343, T313R), sequence (P35453 263-343 T313R): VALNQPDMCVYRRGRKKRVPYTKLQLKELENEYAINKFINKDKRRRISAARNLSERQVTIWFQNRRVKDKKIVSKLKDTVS
# HOXA4 (Homo sapiens, UniProt Q00056 201-287, R217L), sequence (Q00056 201-287 R217L): as the sequence (Q00056 201-287 W262R) above, with R17L, R62W counted along it
# HOXA7 (Homo sapiens, UniProt P31268 116-202), sequence (P31268 116-202): as the sequence (P31268 116-202 W177C) above, with C62W counted along it
# HOXC10 (Homo sapiens, UniProt Q9NYD6 254-340), sequence (Q9NYD6 254-340): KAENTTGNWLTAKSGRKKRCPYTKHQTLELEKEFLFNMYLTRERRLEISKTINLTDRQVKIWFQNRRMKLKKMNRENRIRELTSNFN
# HOXC10 (Homo sapiens, UniProt Q9NYD6 254-340, K271E), sequence (Q9NYD6 254-340 K271E): as the sequence (Q9NYD6 254-340) above, with K18E counted along it
sequence,measurement,setting,value
CGGTCCAA,binding signal,PITX2,"7.89 upbm affinity estimate (log intensity, higher = more binding, comparable within an allelic series)"
CGGGCTCC,binding signal,HOXA4 [1],"9.62 upbm affinity estimate (log intensity, higher = more binding, comparable within an allelic series)"
same,binding signal,PAX4 [2],"8.72 upbm affinity estimate (log intensity, higher = more binding, comparable within an allelic series)"
same,binding signal,HOXA4 [3],"9.45 upbm affinity estimate (log intensity, higher = more binding, comparable within an allelic series)"
same,binding signal,PAX4 [4],"9.02 upbm affinity estimate (log intensity, higher = more binding, comparable within an allelic series)"
same,binding signal,HOXA4 [5],"9.29 upbm affinity estimate (log intensity, higher = more binding, comparable within an allelic series)"
same,binding signal,PAX4 [6],"9.04 upbm affinity estimate (log intensity, higher = more binding, comparable within an allelic series)"
AATTAGCT,binding signal,PAX4 [2],"12.2 upbm affinity estimate (log intensity, higher = more binding, comparable within an allelic series)"
same,binding signal,PAX4 [4],"11.9 upbm affinity estimate (log intensity, higher = more binding, comparable within an allelic series)"
same,binding signal,PAX4 [6],"10.9 upbm affinity estimate (log intensity, higher = more binding, comparable within an allelic series)"
GTACTTAA,binding signal,HOXC10 [7],"11.9 upbm affinity estimate (log intensity, higher = more binding, comparable within an allelic series)"
ACGGCTGG,binding signal,PAX4 [2],"9.44 upbm affinity estimate (log intensity, higher = more binding, comparable within an allelic series)"
same,binding signal,PAX4 [4],"9.48 upbm affinity estimate (log intensity, higher = more binding, comparable within an allelic series)"
same,binding signal,PAX4 [6],"9.39 upbm affinity estimate (log intensity, higher = more binding, comparable within an allelic series)"
CCCGGCGG,binding signal,SIX6 [8],"8.98 upbm affinity estimate (log intensity, higher = more binding, comparable within an allelic series)"
same,binding signal,SIX6 [9],"9.13 upbm affinity estimate (log intensity, higher = more binding, comparable within an allelic series)"
same,binding signal,SIX6 [10],"9.17 upbm affinity estimate (log intensity, higher = more binding, comparable within an allelic series)"
same,binding signal,SIX6 [11],"9 upbm affinity estimate (log intensity, higher = more binding, comparable within an allelic series)"
same,binding signal,SIX6 [12],"9.22 upbm affinity estimate (log intensity, higher = more binding, comparable within an allelic series)"
same,binding signal,SIX6 [13],"9.12 upbm affinity estimate (log intensity, higher = more binding, comparable within an allelic series)"
CACGCGTG,binding signal,PITX2,"7.84 upbm affinity estimate (log intensity, higher = more binding, comparable within an allelic series)"
CCGGAGCC,binding signal,HOXA4 [1],"9.74 upbm affinity estimate (log intensity, higher = more binding, comparable within an allelic series)"
same,binding signal,HOXA4 [3],"9.76 upbm affinity estimate (log intensity, higher = more binding, comparable within an allelic series)"
same,binding signal,HOXA4 [5],"9.77 upbm affinity estimate (log intensity, higher = more binding, comparable within an allelic series)"
AATAAGTG,binding signal,HOXD13 [14],"10.6 upbm affinity estimate (log intensity, higher = more binding, comparable within an allelic series)"
ACCCGGGC,binding signal,PAX4 [2],"9.14 upbm affinity estimate (log intensity, higher = more binding, comparable within an allelic series)"
same,binding signal,PAX4 [4],"9.34 upbm affinity estimate (log intensity, higher = more binding, comparable within an allelic series)"
same,binding signal,PAX4 [6],"9.37 upbm affinity estimate (log intensity, higher = more binding, comparable within an allelic series)"
CTAATTGC,binding signal,HOXA4 [1],"10.4 upbm affinity estimate (log intensity, higher = more binding, comparable within an allelic series)"
same,binding signal,HOXA7 [15],"11.4 upbm affinity estimate (log intensity, higher = more binding, comparable within an allelic series)"
same,binding signal,HOXA4 [3],"11.8 upbm affinity estimate (log intensity, higher = more binding, comparable within an allelic series)"
same,binding signal,HOXA4 [5],"13.8 upbm affinity estimate (log intensity, higher = more binding, comparable within an allelic series)"
same,binding signal,HOXA7 [16],"8.67 upbm affinity estimate (log intensity, higher = more binding, comparable within an allelic series)"
ACCACTTA,binding signal,HOXC10 [17],"10.9 upbm affinity estimate (log intensity, higher = more binding, comparable within an allelic series)"
CCGACCTC,binding signal,HOXD13 [18],"9.52 upbm affinity estimate (log intensity, higher = more binding, comparable within an allelic series)"
same,binding signal,HOXD13 [14],"9.45 upbm affinity estimate (log intensity, higher = more binding, comparable within an allelic series)"
same,binding signal,HOXD13 [19],"9.44 upbm affinity estimate (log intensity, higher = more binding, comparable within an allelic series)"
CCGACGCC,binding signal,HOXA7 [15],"8.58 upbm affinity estimate (log intensity, higher = more binding, comparable within an allelic series)"
same,binding signal,HOXA7 [16],"8.45 upbm affinity estimate (log intensity, higher = more binding, comparable within an allelic series)"
CCGGTGGC,binding signal,HOXD13 [18],"9.44 upbm affinity estimate (log intensity, higher = more binding, comparable within an allelic series)"
same,binding signal,HOXD13 [14],"9.29 upbm affinity estimate (log intensity, higher = more binding, comparable within an allelic series)"
same,binding signal,HOXD13 [19],"9.43 upbm affinity estimate (log intensity, higher = more binding, comparable within an allelic series)"
CCAGCCAG,binding signal,HOXD13 [18],"9.41 upbm affinity estimate (log intensity, higher = more binding, comparable within an allelic series)"
same,binding signal,HOXD13 [14],"9.59 upbm affinity estimate (log intensity, higher = more binding, comparable within an allelic series)"
same,binding signal,HOXD13 [19],"9.56 upbm affinity estimate (log intensity, higher = more binding, comparable within an allelic series)"
ATAATGGG,binding signal,HOXA7 [15],"11.2 upbm affinity estimate (log intensity, higher = more binding, comparable within an allelic series)"
same,binding signal,HOXA7 [16],"8.88 upbm affinity estimate (log intensity, higher = more binding, comparable within an allelic series)"
CGGTCGGC,binding signal,PITX2,"7.99 upbm affinity estimate (log intensity, higher = more binding, comparable within an allelic series)"
CCTGGGCC,binding signal,HOXC10 [17],"10.1 upbm affinity estimate (log intensity, higher = more binding, comparable within an allelic series)"
same,binding signal,HOXC10 [7],"9.99 upbm affinity estimate (log intensity, higher = more binding, comparable within an allelic series)"
